Tgondii IFNg: T. gondii growth inhibition with IFN-gamma, primary screen, cell-based. Toxoplasma gondii growth in IFN-gamma-treated host cells; hits give low values. AID 1259416, 2018. activity change, negative = inhibition, % (concentration not given with the values). 3.8% of 69,000 active; in the data active means activity change below about -70%, passing the limit was not always enough;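 further: host cells are HeLa cells infected with Toxoplasma gondii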
Numbers stand for hits; n = inactive; ! = a repeat was not active. The sample as a whole holds a higher share of hits than the screen did.

SMILES | Tgondii IFNg
CCCN1CCC(c2cc3c(ncn3C)c(-c3cnn(C)c3)n2)CC1 | n
Cc1cncc(C(=O)N2CCn3cc(CN4CCCC4)nc3C2)c1 | n
Cc1ccc2c(c1C)-n1cccc1C1(CCN(S(=O)(=O)c3ccc(Cl)cc3)CC1)N2 | n
COCC(C)(C)CNC(=O)c1nc2ccccc2[nH]c1=O | n
COC(C(=O)N1N=C(c2c(-c3ccccc3)c3cc(Cl)ccc3[nH]c2=O)CC1c1ccccc1)c1ccccc1 (centres undefined) | -102
Cc1ccc(CNc2nc(-c3ccc(Cl)cc3)nc3ccccc23)o1 | n
O=C(C#Cc1ccccc1)Nc1ccc(OC(F)(F)F)cc1 | n
CC1CCN(S(=O)(=O)c2ccc3c(ccc(=O)n3CC(=O)NCCC3=CCCCC3)c2)CC1 | -77
COc1ccc2sc(NC(=O)Cc3c(C)nc4nc[nH]n4c3=O)nc2c1 | n
COc1ccc(S(=O)(=O)Nc2ccc3c(c2)C(=O)N([C@H](C)CO)C[C@H](C)[C@H](CN(C)S(=O)(=O)c2ccc(Cl)cc2)OCCCC[C@H](C)O3)cc1 | -82.0
COCCN(Cc1ccsc1)C(=O)COc1ccccc1 | n
COCCN1C(=O)CCc2cc(NC(=O)C3CC3)ccc21 | n
COc1cccc(-c2nc3c(s2)CN(S(=O)(=O)c2ccc(F)cc2)CC3)c1 | -79
Brc1cccc(Nc2ncnc3cc4nc[nH]c4cc23)c1 | n
Fc1ccc(-c2ccc(C3[C@@H]4CN(Cc5ccccc5)C[C@H]3N4)cc2)cc1 (some centres undefined) | n
CO[C@@H]1CN(C)C(=O)c2cc(NS(=O)(=O)c3cn(C)cn3)ccc2OC[C@H](C)NC[C@@H]1C | n
CCCCOc1c(C(=O)c2c(F)cc(C)cc2F)cnc2n[nH]cc12 | -92
O=S(=O)(NC[C@@H]1[C@H](c2ccccc2)[C@@H](CO)N1CC1CC1)c1ccccc1 | n
NC(=O)C1(c2nc(CCc3ccccc3)nn2-c2ccccn2)CC1 | n
O=C(C1CCCC1)N1CC2(C1)[C@H](c1ccccc1)[C@@H](CO)N2Cc1ccc(Cl)cc1 | n
Cc1cc(N2CCCN(Cc3cc(-c4ccccc4)no3)CC2)ccn1 | n
Cc1nc(-c2cccc(-c3cccc4ccnn34)c2)no1 | n
O=C(CCc1ccccc1)N1CCC2(CC1)Nc1cc(F)ccc1-n1cccc12 | n
COc1ccccc1NC(=O)N1C[C@@H](O)COC[C@H]2O[C@H](CC(=O)N3CCC(Cc4ccccc4)CC3)CC[C@@H]21 | n
CN1CC2(CCCN(Cc3cc(=O)c4cc(Cl)ccc4[nH]3)C2)OC1=O (centres undefined) | n
SMILES | Tgondii IFNg
COc1ccc2c(c1)OCC(Cc1ccc(OC)c(O)c1)C2=O (centres undefined) | -75
CC(C)(C)C1CCc2nc(-c3cccnc3)nc(Nc3cccc(C(F)(F)F)c3)c2C1 (centres undefined) | -73.1
Cc1ccc(Nc2cccc3ccccc23)cc1 | -119.0
Cc1cnn(CC2CCN(C(=O)C3CC4(CCNCC4)CN3)CC2)c1 (centres undefined) | n
Cc1cccc(CN(Cc2ccccc2)C(=O)c2ccc3nc(C(F)(F)F)[nH]c3c2)n1 | n
COc1ccccc1Nc1nc(-c2ccc(Cl)cc2)nc2ccccc12 | n
Cn1cc(-c2cnc(-c3ccccc3)nc2)cc1C(=O)NCCC#N | n
Cc1ccc(S(=O)(=O)N(C)c2cncc(C(=O)N3CCC(Cc4ccccc4)CC3)c2)cc1 | -96
CCOC(=O)Cn1nc(NC(=O)c2ccc(Cl)c(Cl)c2)cc1C | n
CN1CCn2c(-c3ccccc3)cnc2C12CCN(S(=O)(=O)c1ccccc1)CC2 | -108
CCCCC1C=CCN1C(=O)c1cc(C(C)C)[nH]n1 (centres undefined) | n
CC(=O)c1ccc(-n2cccc2CN(Cc2ccc3c(c2)OCO3)CC(C)O)cc1 (centres undefined) | n
COc1cc2c(cc1OC)C(Cc1ccc(O)cc1)N(C)CC2 (centres undefined) | n
CSc1cccc(CN(C)C(=O)c2ccc(CO)o2)c1 | n
Cc1ccc(S(=O)(=O)Cc2nc(-c3ccc(C(=O)NCc4cccnc4)cc3)oc2C)cc1 | -113!
CCN(CC)S(=O)(=O)c1ccc2c(c1)cc(C(=O)NCCC(C)N1CCCC1)n2C (centres undefined) | n
CO[C@H](CN(C)C(=O)c1ccc2c(c1)OCO2)[C@@H](C)CN([C@H](C)CO)S(=O)(=O)c1ccc(Cl)cc1 | n
CNC(=O)C1CN(C(=O)Cc2c[nH]c3ccccc23)CC12CCCC2 (centres undefined) | n
COc1c(F)cccc1C(=O)N(C)Cc1cccc2ncccc12 | n
Cc1sc2ncnc(NCc3ccco3)c2c1C | n
COc1ccc2c(c1)CCC1C2CCC2(C)C(=O)CCC12 (centres undefined) | n
Cc1nc(-c2ccccc2)c(NC(=O)c2ccccc2)s1 | n
CC1CCN(c2ncnc3c2cnn3CC(=O)Nc2ccccc2F)CC1 | n
CCCCOC1=CC=C(NC(=O)CSc2nnc(Cc3ccccc3)n2CC)CC1 | n
Cc1nc(-c2ccc(Cl)cc2)cs1 | n
SMILES | Tgondii IFNg
COc1cccc(CNC(=O)Cn2ncc3c(N4CCC(C)CC4)ncnc32)c1 | -100
O=C(Cn1ncc2c(N3CCN(c4ccccc4)CC3)ncnc21)Nc1cccc(F)c1 | -84.7
N#C[C@H]1[C@@H](c2ccccc2-c2ccccc2)[C@H](CO)N1C(=O)Cc1ccncc1 | n
O=C(CN1CCOCC1)N1CC[C@@H]2[C@@H](CO)Nc3ccc(-c4ccccc4F)cc3[C@@H]21 | n
O=C(CN1C(=O)CCc2cc(Br)ccc21)Nc1ccc(CN2CCCCC2)cc1 | n
CSc1nnc(CC2CCN(C(=O)[C@H](N)Cc3ccccc3)CC2)n1C | n
O=C(c1ccccc1)c1cc(C(=O)c2ccccc2)c(-c2ccccc2)nc1-c1ccccc1 | -89.3

Screening data as filed in PubChem.
